# An excerpt weighted towards active compounds, which were near 21% of everything screened.
# NS1 function inh – inhibitors of influenza NS1 protein function | Potency, µM (series often up to 46.1 µM), without a hit: at the top dose activity, positive = more growth | 270,000 tested, 0.4% active; calls by dose curve; further: potency means the concentration at half of the fitted maximal effect; actives are rising curves; nearly all actives have a fitted effect of over 50% in size
#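 S. cerevisiae expressing influenza A NS1, grown in glucose, washed, then diluted 1:100 into pH 6.0 -URA galactose medium with 23 nl compound. Growth recovery read as OD600; NS1-free strain serves as control.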
# Pf growth 96h – inhibits malaria parasite growth, 96 h. P. falciparum luciferase reporter growth, 96 h. Potency, µM (titrated, usually from 28.7 µM), inactives show at the top dose activity change, negative = inhibition, usual class: inhibitors. 320,000 tested, 6.9% active. AID 504834; further: potency means the concentration at half of the fitted maximal effect; on the % scale 0 is the no-effect control and ±100 the full control effect
#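 Compounds incubated with erythrocytes infected by luciferase-expressing P. falciparum (2% hematocrit, 0.05% parasitemia final) for 96 hours, 37 C in 5% CO2. Growth inhibition scored as decreased luciferase luminescence.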
# Pf growth 48h – P. falciparum growth inhibition at 48 hours (one generation); 310,000 tested, 5.9% active; P. falciparum luciferase growth in erythrocytes, 48 h; Potency, µM (highest dose often 28.7 µM), inactives show top-dose activity change, negative = inhibition, usual class: inhibitors; AID 504832; further: potency means the concentration at half of the fitted maximal effect; on the % scale 0 is the no-effect control and ±100 the full control effect
#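 Erythrocytes infected with P. falciparum carrying an integrated firefly luciferase reporter (2% hematocrit, 0.1% parasitemia final) were exposed to compounds in RPMI 1640 with 0.5% Albumax at 37 C, 5% CO2. Growth inhibition was scored as reduced luminescence.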
# Cycloheximide cs – counter-screen for Shiga toxin inhibitors: cycloheximide protein synthesis inhibition; cell reporter, cycloheximide protein synthesis inhibition counterscreen; 300,000 tested, 12% active; AID 2314; max response, %; in the data active means max response mostly above about 13%, no sharp cut-off; inactive means mostly below about 14%; further: read at 38.3 µM for the half of the compounds with a filed dose; 0% is about no effect
# SARS PLP yeast – SARS-CoV PLP inhibition in yeast; S. cerevisiae expressing SARS-CoV PLpro, growth rescue; Potency, µM (doses to about 32.9 µM), without a hit: at the top dose activity, positive = growth rescue, most hits filed as activators; 330,000 tested, 0.19% active; calls by dose curve; further: potency means the concentration at half of the fitted maximal effect; 0% is about no effect; nearly all actives have a fitted effect of over 55% in size
# Shiga toxin inh – inhibitors of Shiga toxin in Vero cells | 290,000 tested, 9.2% active | Vero cells, Shiga toxin protein synthesis inhibition reporter | AID 2315 | inhibition, % at 38.7 µM; in the data active means inhibition mostly above about 28%, no sharp cut-off; inactive means mostly below about 43%; further: 0% is about no effect
# * hit, by the source's call; i = inactive; ? = inconclusive; . = no result shown; + = active, no number. Unless noted, the call rests on the fitted dose curve; in most records, active means well fitted inhibition curve with a large enough effect; inconclusive means small, poorly fitted or top-dose-only effect, or another doubt; inactive means no such curve, though single readings can be large or run the other way.
SMILES,NS1 function inh,Pf growth 96h,Pf growth 48h,Cycloheximide cs,SARS PLP yeast,Shiga toxin inh
COc1ccc(NC(=O)c2cc(S(=O)(=O)N3CCCC3)ccc2C)cn1,.,15%,-17%,.,0%,.
CCc1nn2c(NCCOC)cc(C)nc2c1-c1ccc(F)cc1,.,32%,?,7,-12%,16
Cc1cccc(NC(=O)NC(=O)c2ccccc2)n1,.,203%,i,20,-8%,74*
C=CCNc1nc(C(=O)OCC(=O)c2ccc(Cl)cc2)cs1,.,9%,-28%,.,-1%,.
Cc1ccc(NC(=O)CN(C)C(=O)CCSc2ccc(F)cc2)cc1,.,?,?,.,-4%,.
CCCCn1c(N)c(N(CCOC)C(=O)c2c(C)noc2C)c(=O)[nH]c1=O,.,29%,0%,.,1%,.
C/C(=N\Nc1ccc(Cl)c(C(=O)O)c1)c1cc2ccccc2o1,.,-3%,95%,80*,-6%,+
Cc1ccc2c(CN3CCCCC3C)cc(=O)oc2c1 (stereo not drawn),2%,-7%,12%,5,-1%,6
CC(C)CC(c1nnnn1CCc1ccccc1)N1CCC(C(N)=O)CC1 (stereo not drawn),-3%,9.3µM*,19%,-1,12%,3
CCN(CC)c1ccc(/C=C/C(=O)c2cccnc2)cc1,.,?,0.93µM*,-4,2%,-4
COc1ccc(S(=O)(=O)NNC(=O)Nc2ccc(C)cc2C)c(OC)c1,7%,-16%,7%,-1,-5%,-9
Cc1ccc(C)c(N2CCN(C(=O)Cc3c(C(=O)O)[nH]c4ccc(Cl)cc34)CC2)c1,0%,25%,-1%,-2,0%,-3
O=C(Nc1ccc2c(c1)OCCO2)c1ccc(S(=O)(=O)N2CCCCC2)cc1,-3%,-9%,?,33*,6%,64
COC(=O)[C@@]12CCCCN1[C@H](c1ccc(-c3ccc(Cl)c(Cl)c3)cc1)[C@H]1C(=O)N(C)C(=O)[C@H]12,.,.,.,.,-2%,.
C=CCNC(=O)c1cc(-c2ccc3c(c2)OCO3)on1,2%,7%,111%,35*,0%,26
S=C(NC1CC1)N1CCCc2ccccc21,8%,?,8%,-2,-5%,5
CCOC(=O)Cn1nc(C)n(-c2ccc(Br)cc2)c1=O,0%,20%,1%,-2,20%,-4
O=C(NCCCn1ccnc1)c1cc(-c2cccc(O)c2)on1,-3%,49%,42%,31*,0%,74*
CCCC[N+](CC#Cc1ccccc1)(CCCC)CCCS(=O)(=O)[O-],.,-3%,4%,1,-1%,3
CCOC(=O)c1ccccc1NC(=O)COC(=O)CSc1ccccc1,.,80%,0%,.,-4%,.
O=C(NNc1cccc(Cl)n1)C(F)(F)F,.,2.3µM*,12µM*,8,1%,15
Cc1ccc(N/C(N)=N/c2nc(C)cc(N3CCCCC3)n2)c(C)c1,.,?,0%,-2,-2%,13
CCn1c(CC(=O)Nc2cccc(OC)c2)nnc1SCC(=O)Nc1nccs1,7%,35%,-5%,5,5%,14
CCNC(=O)C/C(C)=N/NC(=O)C12CC3CC(CC(C3)C1)C2,5%,?,?,20*,2%,41
O=C(CN1C(=O)/C(=C\c2cccc(Br)c2)Oc2ccccc21)NCC1CCCO1 (stereo not drawn),10%,13µM*,?,-5,.,22
SMILES,NS1 function inh,Pf growth 96h,Pf growth 48h,Cycloheximide cs,SARS PLP yeast,Shiga toxin inh
O=C(Cc1ccccc1)Nc1nnc(-c2cccs2)s1,5%,38%,28%,25*,5%,40
O=C(Nc1ncc(Cc2cccc(C(F)(F)F)c2)s1)C1CCCO1 (stereo not drawn),?,4%,97%,34*,-6%,35*
COc1ccc(NC(=O)Nc2ccccc2SC)c(OC)c1,5%,0%,-4%,-1,0%,29
COc1ccc(-c2nnc(SCc3ccccc3F)o2)cc1,-67%,240%,.,47*,4%,118*
COc1cc(/C=C/C(=O)OCC(=O)Nc2ccc([N+](=O)[O-])cc2)ccc1O,5%,?,?,-2,-1%,3
O=C(Nc1cccc(-c2cn3c(n2)SCC3)c1)c1ccc(Br)o1,.,0.74µM*,17%,17,-3%,29
CCN(CC)CCN1C(=O)C(=O)/C(=C(/O)c2cccc(OC)c2)C1c1ccccn1 (stereo not drawn),-4%,12µM*,?,15*,11%,49
O=C(COc1ccc(Cl)cc1Cl)OCC(=O)N1CCCc2ccccc21,-12%,31%,0%,-3,-30%,-11
COC(=O)/C=C1\S/C(=N/N=C/c2ccccc2)NC1=O,-7%,-12%,-23%,10,-16%,-4
O=C(c1ccc(F)cc1Cl)N(Cc1ccco1)C1CCS(=O)(=O)C1 (stereo not drawn),.,-23%,-29%,.,-3%,.
CCN(CC(=O)Nc1cc(Cl)ccc1C)C(=O)COc1cccc2c1OC(C)(C)C2,0%,-12%,?,-2,1%,-15
COc1cccc(NC(=S)N(C)C2CCN(C)CC2)c1,2%,-5%,15%,-1,-1%,7
Nc1ccc(-c2cc(N)n(-c3ccccc3)n2)cc1,11%,.,6.6µM*,8,-4%,10
Cn1c(/N=C/c2ccc3c(c2)OCO3)nc2ccccc21,9%,-15%,2%,-1,6%,-3
CC(=O)NCCc1ccc(C(=O)Cn2cnc3ccccc3c2=O)cc1,4%,24%,44%,79*,-2%,78*
O=C(OCC(=O)N1CCCC1)c1cccc(Br)c1,-10%,-2%,32%,20*,-3%,54*
Cc1ccsc1C(=O)NN=C1CCCCCC1,-11%,?,7%,51*,-4%,96*
Oc1[nH]c2ccccc2c1N=NC(=S)N1CCOCC1,-62%,0.59µM*,0.59µM*,16*,-5%,58
C=C(NC(C)=O)c1c(F)cccc1F,.,28%,45%,.,5%,.
CC(=O)CSc1nc2ccc(Nc3nc(N4CCOCC4)nc(N4CCOCC4)n3)cc2s1,11%,6.6µM*,?,-2,-1%,-15
NC(=O)C1CCN(c2nc(-c3ccc4c(c3)OCCO4)cs2)CC1,.,?,?,.,5%,.
C/C(CC(=O)Nc1ccc2c(c1)OCCO2)=N\NC(=O)COc1ccc(C)cc1Br,-5%,19%,7%,1,-3%,16
Cc1ccc(N=Nc2[nH]c3ccccc3c2O)cc1,-3%,34%,100%,68*,-2%,152*
O=C1/C(=C/c2ccc(C(=O)O)cc2)CCC/C1=C\c1ccc(C(=O)O)cc1,23%,1.5µM*,2.1µM*,-3,15%,-1
CCS(=O)(=O)c1nc2ccccc2n1Cc1ccccc1Cl,-34%,10µM*,?,1,3%,21
